{"source": "the supplement of paper PMC8728848", "binders": {"B1": {"name": "PFL (Pseudomonas fluorescens) (protein)", "chain": "MSKYAVANQWGGSSAPWHPGGTWVLGARDNQNVVAIEIKSGDGGKSFTGTMTYAGEGPIGFKAQRTGQNQYNVENQWGGNDAPWHPGGKWVIGGRDNQNVIALSVTSSDGGKNLSGTNTYANEGPIGFRGQIE"}}, "assay_in_all_cases": "glycan array binding signal (z-score within array); higher = stronger binding", "details_in_all_cases": "glycan notation: IUPAC condensed, linker removed", "key": {"[1]": {"target": "Fuc(a1-2)Gal(b1-3)GalNAc(b1-3)Gal(a1-4)Gal(b1-4)Glc", "summary_of_the_method": "(§1)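 Negative Z-scores can be read as non-binding. The Z-score is calculated within each array and then averaged across arrays of one protein sequence at different concentrations or buffers and across linkers. Arrays, 3228 in all, were curated from the Consortium for Functional Glycomics database and kept only where the protein sequence was available.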"}, "[2]": {"target": "Fuc(a1-2)Gal(b1-3)GlcNAc(b1-3)[Gal(b1-4)GlcNAc(b1-6)]Gal(b1-4)Glc", "summary_of_the_method": "as §1"}, "[3]": {"target": "Fuc(a1-2)Gal(b1-3)[Fuc(a1-4)]GlcNAc(b1-3)[Fuc(a1-3)[Gal(b1-4)]GlcNAc(b1-6)]Gal(b1-4)Glc", "summary_of_the_method": "as §1"}, "[4]": {"target": "Fuc(a1-2)[Gal(a1-3)]Gal(b1-3)GlcNAc(b1-2)Man(a1-3)[Fuc(a1-2)[Gal(a1-3)]Gal(b1-3)GlcNAc(b1-2)Man(a1-6)]Man(b1-4)GlcNAc(b1-4)[Fuc(a1-6)]GlcNAc", "summary_of_the_method": "as §1"}, "[5]": {"target": "Fuc(a1-2)[Gal(a1-3)]Gal(b1-4)GlcNAc(b1-2)Man(a1-3)[Fuc(a1-2)[Gal(a1-3)]Gal(b1-4)GlcNAc(b1-2)Man(a1-6)]Man(b1-4)GlcNAc(b1-4)GlcNAc", "summary_of_the_method": "as §1"}, "[6]": {"target": "Fuc(a1-2)[GalNAc(a1-3)]Gal(b1-3)GlcNAc(b1-2)Man(a1-3)[Fuc(a1-2)[GalNAc(a1-3)]Gal(b1-3)GlcNAc(b1-2)Man(a1-6)]Man(b1-4)GlcNAc(b1-4)[Fuc(a1-6)]GlcNAc", "summary_of_the_method": "as §1"}, "[7]": {"target": "Fuc(a1-2)[GalNAc(a1-3)]Gal(b1-4)Glc", "summary_of_the_method": "as §1"}, "[8]": {"target": "Fuc(a1-2)[GalNAc(a1-3)]Gal(b1-4)GlcNAc(b1-3)[Fuc(a1-2)[GalNAc(a1-3)]Gal(b1-4)GlcNAc(b1-6)]GalNAc", "summary_of_the_method": "as §1"}, "[9]": {"target": "Fuc(a1-2)[GalNAc(a1-3)]Gal(b1-4)[Fuc(a1-3)]GlcNAc", "summary_of_the_method": "as §1"}, "Fuc(a1-3)GlcNAc": {"target": "Fuc(a1-3)GlcNAc", "summary_of_the_method": "as §1"}, "[10]": {"target": "Fuc(a1-3)[GalNAc(b1-4)]GlcNAc", "summary_of_the_method": "as §1"}, "Fuc(a1-4)GlcNAc": {"target": "Fuc(a1-4)GlcNAc", "summary_of_the_method": "as §1"}, "[11]": {"target": "Gal(a1-3)Gal(b1-3)[Fuc(a1-4)]GlcNAc(b1-2)Man(a1-3)[Gal(a1-3)Gal(b1-3)[Fuc(a1-4)]GlcNAc(b1-2)Man(a1-6)]Man(b1-4)GlcNAc(b1-4)GlcNAc", "summary_of_the_method": "as §1"}, "[12]": {"target": "Gal(b1-3)[Fuc(a1-4)]GlcNAc(b1-2)Man(a1-3)[Gal(b1-3)[Fuc(a1-4)]GlcNAc(b1-2)Man(a1-6)]Man(b1-4)GlcNAc(b1-4)[Fuc(a1-6)]GlcNAc", "summary_of_the_method": "as §1"}, "[13]": {"target": "Gal(b1-4)GlcNAc(b1-2)[Gal(b1-4)GlcNAc(b1-4)]Man(a1-3)[Gal(b1-4)GlcNAc(b1-2)[Gal(b1-4)GlcNAc(b1-6)]Man(a1-6)]Man(b1-4)GlcNAc(b1-4)GlcNAc", "summary_of_the_method": "as §1"}, "[14]": {"target": "Gal(b1-4)GlcNAc(b1-2)[Gal(b1-4)GlcNAc(b1-4)]Man(a1-3)[GlcNAc(b1-4)][Gal(b1-4)GlcNAc(b1-2)Man(a1-6)]Man(b1-4)GlcNAc(b1-4)GlcNAc", "summary_of_the_method": "as §1"}, "[15]": {"target": "Gal(b1-4)GlcNAc(b1-3)Gal(b1-3)GalNAc", "summary_of_the_method": "as §1"}, "[16]": {"target": "Gal(b1-4)GlcNAc(b1-6)[Gal(b1-3)]GalNAc", "summary_of_the_method": "as §1"}, "[17]": {"target": "Gal(b1-4)GlcNAc(b1-6)[Gal(b1-4)GlcNAc(b1-3)]GalNAc", "summary_of_the_method": "as §1"}, "Gal3S(b1-3)GalNAc": {"target": "Gal3S(b1-3)GalNAc", "summary_of_the_method": "as §1"}, "Gal6S(b1-4)Glc6S": {"target": "Gal6S(b1-4)Glc6S", "summary_of_the_method": "as §1"}, "[18]": {"target": "GalNAc3S(b1-4)[Fuc(a1-3)]GlcNAc", "summary_of_the_method": "as §1"}, "Glc(a1-4)Glc": {"target": "Glc(a1-4)Glc", "summary_of_the_method": "as §1"}, "[19]": {"target": "GlcNAc(a1-4)Gal(b1-4)GlcNAc(b1-3)Gal(b1-4)GlcNAc", "summary_of_the_method": "as §1"}, "[20]": {"target": "GlcNAc(b1-3)Gal(b1-4)GlcNAc(b1-2)Man(a1-3)[GlcNAc(b1-3)Gal(b1-4)GlcNAc(b1-2)Man(a1-6)]Man(b1-4)GlcNAc(b1-4)GlcNAc", "summary_of_the_method": "as §1"}, "[21]": {"target": "GlcNAc(b1-3)Gal(b1-4)GlcNAc(b1-3)GalNAc", "summary_of_the_method": "as §1"}, "[22]": {"target": "GlcNAc(b1-3)Gal(b1-4)GlcNAc(b1-3)[GlcNAc(b1-3)Gal(b1-4)GlcNAc(b1-3)]GalNAc", "summary_of_the_method": "as §1"}, "[23]": {"target": "GlcNAc(b1-3)Gal(b1-4)GlcNAc(b1-6)[Gal(b1-3)]GalNAc", "summary_of_the_method": "as §1"}, "[24]": {"target": "GlcNAc(b1-6)Gal(b1-4)GlcNAc", "summary_of_the_method": "as §1"}, "[25]": {"target": "Man(a1-2)Man(a1-3)[Man(a1-2)Man(a1-6)]Man(a1-6)[Man(a1-2)Man(a1-2)Man(a1-3)]Man(b1-4)GlcNAc(b1-4)GlcNAc", "summary_of_the_method": "as §1"}, "[26]": {"target": "Man(a1-2)Man(a1-3)[Man(a1-6)]Man(a1-6)[Man(a1-2)Man(a1-3)]Man(b1-4)GlcNAc(b1-4)GlcNAc", "summary_of_the_method": "as §1"}, "[27]": {"target": "Man(a1-2)Man(a1-6)[Man(a1-3)]Man(a1-6)[Man(a1-2)Man(a1-2)Man(a1-3)]Man(b1-4)GlcNAc(b1-4)GlcNAc", "summary_of_the_method": "as §1"}, "[28]": {"target": "Man(a1-3)[Man(a1-6)]Man(a1-6)[Man(a1-2)Man(a1-3)]Man(b1-4)GlcNAc(b1-4)GlcNAc", "summary_of_the_method": "as §1"}, "[29]": {"target": "Man(a1-3)[Man(a1-6)]Man(a1-6)[Man(a1-3)]Man", "summary_of_the_method": "as §1"}, "[30]": {"target": "Man(a1-3)[Man(a1-6)]Man(a1-6)[Man(a1-3)]Man(b1-4)GlcNAc(b1-4)GlcNAc", "summary_of_the_method": "as §1"}, "[31]": {"target": "Neu5Ac(a2-3)Gal(b1-3)[Fuc(a1-4)]GlcNAc", "summary_of_the_method": "as §1"}, "[32]": {"target": "Neu5Ac(a2-3)Gal(b1-4)[Fuc(a1-3)]GlcNAc(b1-3)Gal", "summary_of_the_method": "as §1"}, "[33]": {"target": "Neu5Ac(a2-6)Gal(b1-4)GlcNAc(b1-2)Man(a1-3)[GlcNAc(b1-2)Man(a1-6)]Man(b1-4)GlcNAc(b1-4)GlcNAc", "summary_of_the_method": "as §1"}, "[34]": {"target": "Neu5Ac(a2-6)Gal(b1-4)GlcNAc(b1-3)Gal(b1-4)GlcNAc(b1-6)[Gal(b1-3)]GalNAc", "summary_of_the_method": "as §1"}, "[35]": {"target": "Neu5Ac(a2-6)Gal(b1-4)GlcNAc(b1-6)[Gal(b1-3)]GalNAc", "summary_of_the_method": "as §1"}, "Neu5Gc(a2-6)GalNAc": {"target": "Neu5Gc(a2-6)GalNAc", "summary_of_the_method": "as §1"}}, "note": "The entries come from a sample that favours the strongest signals as a whole.", "data": [{"binder": "B1", "values": [{"measurement": "glycan array binding signal (z-score)", "setting": "[1]", "value": -0.111}, {"measurement": "glycan array binding signal (z-score)", "setting": "[2]", "value": -0.11}, {"measurement": "glycan array binding signal (z-score)", "setting": "[3]", "value": -0.113}, {"measurement": "glycan array binding signal (z-score)", "setting": "[4]", "value": 0.415}, {"measurement": "glycan array binding signal (z-score)", "setting": "[5]", "value": -0.073}, {"measurement": "glycan array binding signal (z-score)", "setting": "[6]", "value": 0.249}, {"measurement": "glycan array binding signal (z-score)", "setting": "[7]", "value": -0.112}, {"measurement": "glycan array binding signal (z-score)", "setting": "[8]", "value": -0.103}, {"measurement": "glycan array binding signal (z-score)", "setting": "[9]", "value": -0.111}, {"measurement": "glycan array binding signal (z-score)", "setting": "Fuc(a1-3)GlcNAc", "value": -0.12}, {"measurement": "glycan array binding signal (z-score)", "setting": "[10]", "value": -0.105}, {"measurement": "glycan array binding signal (z-score)", "setting": "Fuc(a1-4)GlcNAc", "value": -0.116}, {"measurement": "glycan array binding signal (z-score)", "setting": "[11]", "value": 0.499}, {"measurement": "glycan array binding signal (z-score)", "setting": "[12]", "value": 0.665}, {"measurement": "glycan array binding signal (z-score)", "setting": "[13]", "value": 0.988}, {"measurement": "glycan array binding signal (z-score)", "setting": "[14]", "value": -0.117}, {"measurement": "glycan array binding signal (z-score)", "setting": "[15]", "value": -0.116}, {"measurement": "glycan array binding signal (z-score)", "setting": "[16]", "value": -0.113}, {"measurement": "glycan array binding signal (z-score)", "setting": "[17]", "value": -0.108}, {"measurement": "glycan array binding signal (z-score)", "setting": "Gal3S(b1-3)GalNAc", "value": -0.116}, {"measurement": "glycan array binding signal (z-score)", "setting": "Gal6S(b1-4)Glc6S", "value": -0.107}, {"measurement": "glycan array binding signal (z-score)", "setting": "[18]", "value": -0.116}, {"measurement": "glycan array binding signal (z-score)", "setting": "Glc(a1-4)Glc", "value": -0.116}, {"measurement": "glycan array binding signal (z-score)", "setting": "[19]", "value": -0.117}, {"measurement": "glycan array binding signal (z-score)", "setting": "[20]", "value": -0.111}, {"measurement": "glycan array binding signal (z-score)", "setting": "[21]", "value": -0.112}, {"measurement": "glycan array binding signal (z-score)", "setting": "[22]", "value": -0.11}, {"measurement": "glycan array binding signal (z-score)", "setting": "[23]", "value": -0.115}, {"measurement": "glycan array binding signal (z-score)", "setting": "[24]", "value": -0.117}, {"measurement": "glycan array binding signal (z-score)", "setting": "[25]", "value": 3.46}, {"measurement": "glycan array binding signal (z-score)", "setting": "[26]", "value": 9.19}, {"measurement": "glycan array binding signal (z-score)", "setting": "[27]", "value": 11.7}, {"measurement": "glycan array binding signal (z-score)", "setting": "[28]", "value": 13.2}, {"measurement": "glycan array binding signal (z-score)", "setting": "[29]", "value": 7.17}, {"measurement": "glycan array binding signal (z-score)", "setting": "[30]", "value": 10.9}, {"measurement": "glycan array binding signal (z-score)", "setting": "[31]", "value": -0.12}, {"measurement": "glycan array binding signal (z-score)", "setting": "[32]", "value": -0.117}, {"measurement": "glycan array binding signal (z-score)", "setting": "[33]", "value": 0.313}, {"measurement": "glycan array binding signal (z-score)", "setting": "[34]", "value": -0.118}, {"measurement": "glycan array binding signal (z-score)", "setting": "[35]", "value": -0.117}, {"measurement": "glycan array binding signal (z-score)", "setting": "Neu5Gc(a2-6)GalNAc", "value": -0.114}]}]}
